# Test results reported in PubChem BioAssay (NCI).
# The panel holds about 83,000 compounds, 20% with a hit somewhere; the sample as a whole holds those more often.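 Step 1: grow cells in 96-well plates. Step 2: add test compound at a single concentration. Step 3: incubate 48 h. Step 4: record percent growth.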 Values without a mark were called inactive. Active and inactive are the calls of the source. Rule for the calls: active = growth percent below 10; inactive = the rest.
# Test system: HCT-116 colon
# Assay: NCI-60 one-dose screen, 48 h (100 = growth as untreated, 0 = no growth, -100 = all killed)
# Settings: 10 µM
row,SMILES,growth
1,CN1CCN(c2ccc(Nc3nc(NCCCNC(=O)c4ccccc4)c4sccc4n3)cc2)CC1,30.9%
2,C=C1CC[C@H](C(=C)C)[C@H]2C=C(C)C(=O)C3=C(C(=O)[C@@](C)(O)C3)[C@H]12,12.2%
3,COc1ccc(N(C)c2cc(C#N)nc3ccccc23)cc1N,6.17% (active)
4,COc1ccc(C(C)=C(c2ccc(OCCCN(C)C)cc2)c2ccc(OCCCN(C)C)cc2)cc1,-72.1% (active)
5,CC1(c2ccccc2)NC(=O)N(CC(=O)Nc2ccc(C(=O)/C=C/c3ccc(Cl)cc3)cc2)C1=O (centres undefined),-69.1% (active)
6,COC[C@@H](CC(C)C)N=C1N/C(=C\c2ccc3ncsc3c2)C(=O)N1C,14.5%
7,O=C(CSc1ccc(-c2ccc(Cl)cc2)nn1)Nc1ccc(Cl)c(C(F)(F)F)c1,50.7%
8,Cc1ccc(NC(=O)NCn2c(=O)[nH]c3ccccc3c2=O)cc1,60.1%
9,Cc1cc(C)cc(Oc2cccc(-c3c(C)nnn3C3CCN(CCN(C)C)CC3)n2)c1,15.2%
10,CC(=O)NCC1=C(C)C=C2C(=O)[C@](C)(O)C3(CC3)C(C)=C21,-45.1% (active)
11,O=C(Nc1ccc(OCC(=O)c2ccccc2)cc1)Nc1ccc(Cl)c(C(F)(F)F)c1,29.6%
12,CCOC(=O)c1c(CSc2ccccc2)n(C)c2cc(CN(C)C)c(O)c(CN(C)C)c12,10.9%
13,Cc1ccc(-c2cc(-c3cc4ccccc4nc3Cl)[nH]c(=O)n2)cc1,-72.8% (active)
14,COc1ccc([C@H]2C(C(=O)c3ccc(Cl)cc3)C3(N[C@@H]2c2ccccc2)C(=O)Nc2ccc(Br)cc23)cc1 (some centres undefined),1.73% (active)
15,O=C(CS(=O)(=O)c1oc(-c2ccc(Cl)cc2)nc1S(=O)(=O)c1ccc(Cl)cc1)N1CCOCC1,4.36% (active)
16,COc1ccc(C=CC(=O)c2ccc(-n3c(C)nc4c(cnn4-c4ccccc4)c3=O)cc2)cc1,9.71% (active)
17,O=C1Nc2ccc(Cl)cc2/C1=C/c1cccc(OCc2ccccc2)c1,17%
18,CN(C)c1ccc(/C=C/C(=O)c2ccc(NC(=O)CN3C(=O)NC(C)(c4ccccc4)C3=O)cc2)cc1 (centres undefined),26.4%
19,CN1CCN(Cc2ccc(C(=O)Nc3cccc(Nc4ccc5cc(O)ccc5n4)c3)cc2C(F)(F)F)CC1,1.51% (active)
20,Nc1nnc(-c2c[nH]c3ccc(F)cc23)c(-c2c[nH]c3ncccc23)n1,25%
21,C/C(=C\CC/C=C(\C)CC/C=C(\C)CC[C@@H](O)C(C)(C)O)CC/C=C(\C)CC[C@@H](O)C(C)(C)O,10%
22,Cc1ccc(-c2ccc(SCC(=O)Nc3ccc(Cl)c(C(F)(F)F)c3)nn2)cc1,10.3%
23,CN1CCN(c2ccc(Nc3nc(NCCCNC(=O)c4ccc(F)cc4)c4sccc4n3)cc2)CC1,33.5%
24,C#Cc1ccc(S(=O)(=O)Nc2cccc(-c3csc(NC(C)=O)n3)c2)cc1,77.9%
